Source: PubChem BioAssay (NCI)
This is part of a sample that, as a whole, favours compounds with a hit. Of some 83,000 tested, about 20% had one in any assay.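 Note: values are percent growth. 100 is the growth of untreated cells, values between 100 and 0 indicate rising inhibition; between -100 and 0 indicates cell death.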 Activity calls are given as the source filed them. Rule for the calls: active = growth percent below 10; inactive = the rest.

Experiments:
Assay in all cases: NCI-60 one-dose screen, 48 h (100 = growth as untreated, 0 = no growth, -100 = all killed)
Conditions in all cases: 10 µM unless noted
HCT-15 colon = tested on: HCT-15 colon
HT29 colon = tested on: HT29 colon
SNB-75 CNS = tested on: SNB-75 CNS
SNB-19 CNS = tested on: SNB-19 CNS
U251 CNS = tested on: U251 CNS
PC-3 prostate = tested on: PC-3 prostate
SK-MEL-5 melanoma = tested on: SK-MEL-5 melanoma
UACC-62 melanoma = tested on: UACC-62 melanoma
LOX IMVI melanoma = tested on: LOX IMVI melanoma
SK-MEL-28 melanoma = tested on: SK-MEL-28 melanoma

Measured: growth

CC1(C)[C@@H](O)CC[C@]2(C)[C@H]3CC[C@@H]4[C@H]5[C@H](c6cn(-c7ccccc7)nn6)CC[C@]5(CO)CC[C@@]4(C)[C@]3(C)CC[C@@H]12
inactive: HCT-15 colon 88.8% | HT29 colon 84.7% | SNB-75 CNS 81.9% | SNB-19 CNS 93.1% | U251 CNS 89.6% | PC-3 prostate 52.8% | SK-MEL-5 melanoma 83.7% | UACC-62 melanoma 79.6% | LOX IMVI melanoma 95.6% | SK-MEL-28 melanoma 88.7%

C=C1C(=O)O[C@H]2[C@H]1CC/C(COC(=O)c1cccnc1N)=C\CC[C@@]1(C)O[C@@H]21
inactive: SNB-75 CNS 66% | SNB-19 CNS 25.7% | U251 CNS 28.8% | PC-3 prostate 24.8% | SK-MEL-5 melanoma 15.3% | UACC-62 melanoma 33% | SK-MEL-28 melanoma 19.6%
active: HCT-15 colon 0.999% | HT29 colon -10.4% | LOX IMVI melanoma 7.48%

COc1ccc(NC(=O)Nc2ccc(Nc3nc(C)cc(Nc4ccc(C)cc4)n3)cc2)cc1
active: HCT-15 colon -78.9% | HT29 colon -84.8% | SNB-75 CNS -92.8% | SNB-19 CNS -69.2% | U251 CNS -83.9% | PC-3 prostate -93.3% | SK-MEL-5 melanoma -72.7% | UACC-62 melanoma -83% | LOX IMVI melanoma -85.3% | SK-MEL-28 melanoma -76.8%

COc1cc(N=Nc2cc(S(=O)(=O)O)cc3cc(S(=O)(=O)O)cc(O)c23)c(C)cc1N=Nc1c(S(=O)(=O)O)cc2cc(Nc3ccccc3)ccc2c1O
inactive: HCT-15 colon 110% | HT29 colon 105% | SNB-75 CNS 91.1% | SNB-19 CNS 104% | U251 CNS 109% | PC-3 prostate 90% | SK-MEL-5 melanoma 105% | UACC-62 melanoma 98.5% | LOX IMVI melanoma 99.4% | SK-MEL-28 melanoma 109%

Cc1nnc(/N=C2\NC(=O)/C(=C/c3ccc(N(C)C)cc3)S2)s1
inactive: HCT-15 colon 47.7% | HT29 colon 106% | SNB-75 CNS 67.5% | SNB-19 CNS 80.1% | U251 CNS 72.1% | PC-3 prostate 57.8% | SK-MEL-5 melanoma 42.7% | UACC-62 melanoma 74.9% | LOX IMVI melanoma 64.6% | SK-MEL-28 melanoma 69.2%

CCc1c(C(=O)N[C@@H](C(=O)OCc2ccccc2)C(C)O)[nH]c2ccc(Cl)cc12 (stereo not given in full)
inactive: HCT-15 colon 79.3% | HT29 colon 72.8% | SNB-75 CNS 19.9% | SNB-19 CNS 83.6% | U251 CNS 36.3% | PC-3 prostate 82.1% | SK-MEL-5 melanoma 84.1% | UACC-62 melanoma 91.4% | LOX IMVI melanoma 81.1% | SK-MEL-28 melanoma 100%

CCCNc1nc(C)[nH]c(=O)c1S
inactive: HCT-15 colon 96.5% | HT29 colon 108% | SNB-75 CNS 91.2% | SNB-19 CNS 93.1% | U251 CNS 95% | PC-3 prostate 87.4% | SK-MEL-5 melanoma 110% | UACC-62 melanoma 113% | LOX IMVI melanoma 91% | SK-MEL-28 melanoma 114%

CCCCCCN1C(=O)CN=C1Nc1ccc2cc3ccc(NC4=NCC(=O)N4CCCCCC)cc3nc2c1
inactive: HCT-15 colon 49% | HT29 colon 15.5% | SNB-75 CNS 61.7% | SNB-19 CNS 48.4% | U251 CNS 22.1% | PC-3 prostate 51% | SK-MEL-5 melanoma 82.6% | UACC-62 melanoma 82.6% | SK-MEL-28 melanoma 85.9%
active: LOX IMVI melanoma -41.8%

CCOCc1nc2ccccc2c(=O)[nH]1
inactive: HCT-15 colon 97.2% | HT29 colon 95.9% | SNB-75 CNS 99.2% | SNB-19 CNS 101% | U251 CNS 102% | PC-3 prostate 95.2% | SK-MEL-5 melanoma 104% | UACC-62 melanoma 102% | LOX IMVI melanoma 99.8% | SK-MEL-28 melanoma 106%

C=C1C(=O)O[C@H]2[C@H]1CC/C(COC(=O)c1c[nH]c3ccccc13)=C\CC[C@@]1(C)O[C@@H]21
active: HCT-15 colon -69.5% | HT29 colon -59.8% | SNB-75 CNS -2.2% | SNB-19 CNS -40.3% | U251 CNS -81.2% | PC-3 prostate -52.1% | SK-MEL-5 melanoma -98.2% | UACC-62 melanoma -69.1% | LOX IMVI melanoma -94.8% | SK-MEL-28 melanoma -63.8%

CCCn1cc(/C=N\N=C2\C(=O)Nc3ccc(C)cc32)c2ccccc21
inactive: HCT-15 colon 23% | HT29 colon 17.1% | SNB-75 CNS 85.6% | SNB-19 CNS 63.3% | U251 CNS 40% | PC-3 prostate 18% | SK-MEL-5 melanoma 49.1% | UACC-62 melanoma 40.4% | SK-MEL-28 melanoma 59.4%
active: LOX IMVI melanoma 4.42%

O=c1c2ccccc2oc2ccc(OCCCCCN3CCCCCC3)cc12
inactive: HCT-15 colon 33.1% | HT29 colon 12.9% | SNB-75 CNS 77.1% | SNB-19 CNS 84% | U251 CNS 60.3% | PC-3 prostate 80.7% | LOX IMVI melanoma 49.8% | SK-MEL-28 melanoma 86.3%
active: SK-MEL-5 melanoma -35.2% | UACC-62 melanoma 2.08%

C[C@H](Oc1cc(-c2cnn(C3CCNCC3)c2)cnc1N)c1c(Cl)ccc(F)c1Cl
inactive: HCT-15 colon 43.2% | HT29 colon 12.4% | SNB-75 CNS 76.3% | SNB-19 CNS 65.6% | U251 CNS 37.6% | PC-3 prostate 45.9% | SK-MEL-5 melanoma 59% | UACC-62 melanoma 60.2%
active: LOX IMVI melanoma 8.87% | SK-MEL-28 melanoma -46.5%

Cc1[nH]c(N=Nc2ccccc2)nc1N=Nc1ccccc1
active: UACC-62 melanoma -19.7% | LOX IMVI melanoma 3.24%
inactive: HCT-15 colon 22.8% | HT29 colon 31.2% | SNB-75 CNS 45.1% | SNB-19 CNS 47.7% | U251 CNS 15.9% | PC-3 prostate 36.4% | SK-MEL-5 melanoma 48.1% | SK-MEL-28 melanoma 52.2%

COc1ccc([C@H]2[C@@H](F)C(=O)N2c2cc(OC)c(OC)c(OC)c2)cc1F
inactive: HCT-15 colon 13.6% | SNB-75 CNS 50.9% | SNB-19 CNS 34.1% | U251 CNS 11.9% | PC-3 prostate 23.1% | UACC-62 melanoma 53.4% | LOX IMVI melanoma 24% | SK-MEL-28 melanoma 57.7%
active: HT29 colon 3.73% | SK-MEL-5 melanoma -31.5%

Cc1[nH]c2ncnc(Oc3ccc(NC(=O)Nc4ccc(Cl)c(C(F)(F)F)c4)cc3)c2c1C
inactive: HCT-15 colon 48.3% | HT29 colon 50.2% | SNB-75 CNS 88.1% | SNB-19 CNS 73.4% | U251 CNS 52.5% | PC-3 prostate 35% | SK-MEL-5 melanoma 65.9% | UACC-62 melanoma 55.8% | LOX IMVI melanoma 43.4% | SK-MEL-28 melanoma 59.7%

Cc1cc(C)c(NC(=O)c2sc3nc4c(cc3c2N)CCCCCC4)c(C)c1
inactive: HCT-15 colon 41.1% | HT29 colon 19% | SNB-75 CNS 57.6% | SNB-19 CNS 49.1% | U251 CNS 35.3% | PC-3 prostate 47.9% | SK-MEL-5 melanoma 57.1% | UACC-62 melanoma 34.5% | LOX IMVI melanoma 58.7% | SK-MEL-28 melanoma 75.2%

CSc1cccc(NC(=O)Nc2nc3c(C)cccc3s2)c1
inactive: HCT-15 colon 97.9% | HT29 colon 99.5% | SNB-75 CNS 76.7% | SNB-19 CNS 98.2% | U251 CNS 98.9% | PC-3 prostate 95.7% | SK-MEL-5 melanoma 95.6% | UACC-62 melanoma 78.3% | LOX IMVI melanoma 97.5% | SK-MEL-28 melanoma 112%

O=S(=O)(O)c1ccc(N=NSc2ccc3ccccc3c2)cc1
inactive: HCT-15 colon 104% | HT29 colon 93.8% | SNB-75 CNS 113% | SNB-19 CNS 105% | U251 CNS 96.9% | PC-3 prostate 81.3% | SK-MEL-5 melanoma 100% | UACC-62 melanoma 102% | LOX IMVI melanoma 86.8% | SK-MEL-28 melanoma 106%

COc1ccc2c(c1)Oc1nc(N)c(C#N)c(N)c1C2Sc1ccc(SC)cc1 (stereo not given)
active: HCT-15 colon -10.9% | LOX IMVI melanoma -39.2%
inactive: HT29 colon 17.2% | SNB-75 CNS 34.2% | SNB-19 CNS 58.2% | U251 CNS 13.9% | PC-3 prostate 35.9% | SK-MEL-5 melanoma 40.8% | UACC-62 melanoma 50.7% | SK-MEL-28 melanoma 32.7%

Cc1cccc(C)c1NCc1nnc(-c2ccco2)o1
inactive: HCT-15 colon 103% | HT29 colon 93.9% | SNB-75 CNS 85.5% | SNB-19 CNS 101% | U251 CNS 96.9% | PC-3 prostate 81% | SK-MEL-5 melanoma 96.3% | UACC-62 melanoma 90.1% | LOX IMVI melanoma 93.5% | SK-MEL-28 melanoma 110%

COc1ccc(Nc2cc(NC(=O)CNc3cc(OC)c(Cl)c(OC)c3Cl)ncn2)cc1
inactive: HCT-15 colon 73.5% | HT29 colon 80.9% | SNB-75 CNS 81.3% | SNB-19 CNS 96.8% | U251 CNS 88.5% | PC-3 prostate 57.9% | SK-MEL-5 melanoma 85.1% | UACC-62 melanoma 62.8% | LOX IMVI melanoma 57.2% | SK-MEL-28 melanoma 84.7%

CCc1n(Cc2ccc3ccccc3c2)c2ccccc2[n+]1Cc1ccc2ccccc2c1
inactive: HCT-15 colon 101% | HT29 colon 25.3% | SNB-75 CNS 59% | SNB-19 CNS 45.3% | U251 CNS 34.4% | PC-3 prostate 52.9% | SK-MEL-5 melanoma 38.8% | UACC-62 melanoma 50.6% | LOX IMVI melanoma 63.7% | SK-MEL-28 melanoma 69.8%

C#Cc1ccccc1NC(=O)c1sc2nc3c(cc2c1N)CCCCC3
inactive: HCT-15 colon 97.6% | HT29 colon 81.3% | SNB-75 CNS 90.4% | SNB-19 CNS 109% | U251 CNS 99% | PC-3 prostate 97.7% | SK-MEL-5 melanoma 97.2% | UACC-62 melanoma 95.2% | LOX IMVI melanoma 95.8% | SK-MEL-28 melanoma 111%

COc1ccc(-c2nc(C#N)c(NCC(c3ccco3)N3CCCC3)o2)cc1 (stereo not given)
inactive: HCT-15 colon 30.9% | HT29 colon 10.7% | SNB-75 CNS 40.6% | SNB-19 CNS 51.9% | U251 CNS 35.7% | PC-3 prostate 37% | SK-MEL-5 melanoma 24.6% | UACC-62 melanoma 47.2% | LOX IMVI melanoma 41.4% | SK-MEL-28 melanoma 61.7%

COc1ccc(/C=C/C(=O)C(CC2CCC2)C(=O)/C=C/c2ccc(OC)c(OC)c2)cc1OC
inactive: SNB-75 CNS 64.7%
active: HCT-15 colon -35.4% | HT29 colon -51.1% | SNB-19 CNS -13.1% | U251 CNS -68.8% | PC-3 prostate -8.3% | SK-MEL-5 melanoma -76.6% | UACC-62 melanoma -65.5% | LOX IMVI melanoma -75.4% | SK-MEL-28 melanoma -4.06%
